Screening data from PubChem.
KCNQ2 pot = potentiators of rat KCNQ2 potassium channel; Potassium voltage-gated channel subfamily KQT member 2 (Rattus norvegicus), O88943; CHO-K1 KCNQ2, FluxOR thallium flux fluorescence; hits give high values; B-score at 10 µM; 0.54% of 310,000 active;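 active = fluorescence ratio B-score at least 3 SD of library B-scores, with initial fluorescence B-score within 3 of them, cut at about 5.3 in these data; same plate scores as AID 2156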;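 also: B-score of peak minus minimum over baseline fluorescence ratio after K+ and Tl+ stimulus; positive B-score means potentiation of KCNQ2 with more thallium influx and brighter signal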
KCNQ2 inh = rat KCNQ2 potassium channel inhibitors, primary screen, cell-based, CHO-K1, FluxOR thallium flux, B-score; Potassium voltage-gated channel subfamily KQT member 2 (Rattus norvegicus), O88943; 20 min; hits give low values; B-score at 10 µM; 1.1% of 310,000 active; AID 2156, 2009;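 active = fluorescence ratio B-score at most minus 3 library SDs, with starting brightness B-score within 2 library SDs, cut at about -5.5 in these data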
Kir21 conf inh = mouse Kir2.1 channel blockers, retest, confirmation, cell-based, FluxOR thallium flux, duplicate; shares compounds with KCNQ2 pot; AID 2032, 2009; 41% of 2,300 active; Kir2.1-expressing cells, FluxOR thallium flux fluorescence; hits give low values; Tl flux remaining, % of negative control (hits give low values), % at 10 µM;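 active = Primary-screen hit whose thallium flux fell at least 3 control SD below untreated wells in both duplicates, with normal baseline fluorescence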
HEK293 Tl flux = parental HEK293 activity in Kir2.1 inhibitor counter-screen; AID 2105; shares compounds with KCNQ2 pot; 19% of 2,300 active; FluxOR signal as % of negative control (100 = no effect), % at 10 µM; parental HEK293 cells, FluxOR thallium flux fluorescence; 0% = unstimulated blank wells;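 active = dye signal at least 3 control SD above or below untreated wells in both duplicates, raw fluorescence within 3, either direction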;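 also: percent is based on the flux ratio of peak minus minimum fluorescence over baseline F0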
CHO-K1 Tl ctr = nonspecific thallium flux increase in parental CHO-K1, confirmation, counter-screen for KCNQ2 potentiator project, cell-based, FluxOR thallium flux, duplicate; parental CHO-K1 cells, FluxOR thallium flux fluorescence; zero = vehicle mean+3SD, 100% = vehicle-minus-blank window; AID 2282, 2010; 43% of 1,200 active; shares compounds with KCNQ2 pot; activity increase over 3SD of controls, % at 10 µM;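 active = signal rise of at least 3 SD above the untreated control mean, in both duplicate wells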;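 also: counter screen of KCNQ2 potentiator hits so any rise reflects channel-independent effects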
KCNQ1 sel pot = human KCNQ1 channel potentiation off-target, confirmation, selectivity assay for KCNQ2 potentiator project, cell-based, CHO, FluxOR thallium flux | CHO KCNQ1 stable, FluxOR thallium flux fluorescence; beyond 3SD, as % of vehicle-control signal | 28% of 1,200 active | activation over 3SD threshold, % at 10 µM | shares compounds with KCNQ2 pot;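 active = fluorescence ratio rise of at least 3 SD of vehicle wells above their mean, in both replicate wells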
Target sequence (P51787 whole entry, looked up): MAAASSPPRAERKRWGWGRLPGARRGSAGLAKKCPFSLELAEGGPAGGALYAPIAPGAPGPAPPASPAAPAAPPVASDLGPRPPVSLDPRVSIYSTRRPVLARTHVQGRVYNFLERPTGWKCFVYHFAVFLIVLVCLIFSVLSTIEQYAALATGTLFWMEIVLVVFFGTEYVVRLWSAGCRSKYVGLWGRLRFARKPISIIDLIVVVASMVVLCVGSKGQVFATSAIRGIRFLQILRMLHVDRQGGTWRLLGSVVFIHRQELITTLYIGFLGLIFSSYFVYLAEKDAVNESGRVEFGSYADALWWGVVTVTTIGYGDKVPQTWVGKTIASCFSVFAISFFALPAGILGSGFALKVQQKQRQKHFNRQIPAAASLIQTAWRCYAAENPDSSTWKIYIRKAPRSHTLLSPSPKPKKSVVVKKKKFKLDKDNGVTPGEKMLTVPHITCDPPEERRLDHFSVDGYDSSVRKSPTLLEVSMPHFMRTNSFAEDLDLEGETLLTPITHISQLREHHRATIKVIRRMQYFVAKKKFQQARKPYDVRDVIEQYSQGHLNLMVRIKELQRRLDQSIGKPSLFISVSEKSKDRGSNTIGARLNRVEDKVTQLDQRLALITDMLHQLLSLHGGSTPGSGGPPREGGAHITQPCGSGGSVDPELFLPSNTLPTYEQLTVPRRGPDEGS
KCNQ2 pot conf = rat KCNQ2 channel potentiators, confirmation, cell-based, CHO, FluxOR thallium flux, duplicate | potentiation, less the hit threshold, % at 10 µM | 68% of 1,200 active | shares compounds with KCNQ2 pot | CHO-KCNQ2 cells, FluxOR thallium flux fluorescence;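 active = fluorescence ratio rising 3 SD or more over the vehicle control mean in both replicates, plus primary screen hit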;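 also: peak minus minimum thallium fluorescence divided by baseline after K/Tl stimulus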
Kir2-1 sel = mouse Kir2.1 channel activation off-target, confirmation, selectivity assay for KCNQ2 potentiator project, cell-based, HEK293, FluxOR thallium flux; shares compounds with KCNQ2 pot; HEK293 Kir2.1, FluxOR thallium flux fluorescence; activity over 3SD threshold, % at 10 µM; 2% of 1,200 active; AID 2345, 2010;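 active = fluorescence ratio rise of at least 3 SD above the vehicle-control mean, seen in both replicates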
KCNQ2 W236L MoA = potentiators of retigabine-insensitive KCNQ2 W236L, mechanism study for KCNQ2 potentiator project, cell-based, rat KCNQ2 W236L, CHO, automated patch clamp | shares compounds with KCNQ2 pot | automated patch clamp current | current increase over 3SD of negative controls (%), hits give high values, % at 25 µM | 10% of 940 active | AID 2558, 2010;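 active = current increase at least 3 SD of the untreated controls above them in both duplicate recordings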
Numbers stand for hits. Compounds with a hit are over-represented: about 1.6% of the library has one in this group of screens.

How did Cc1ccc(-c2cc3nc(-c4ccccc4)cc(N)n3n2)cc1 do in these assays?
KCNQ2 inh: inactive

How did Cc1sc(NC(=O)CCl)c(C(=O)c2ccccc2)c1C do in these assays?
KCNQ2 pot: inactive; KCNQ2 inh: inactive

How did CCOc1cnn(-c2cc(Oc3ccc(C)cc3)ncn2)c(=O)c1Cl do in these assays?
KCNQ2 pot: inactive; KCNQ2 inh: inactive

How did O=C(COC(=O)C1CCC(=O)N1)Nc1ccccc1Br (configuration not stated) do in these assays?
KCNQ2 pot: inactive; KCNQ2 inh: inactive

What do the screens show for `COc1ccc(CCNC(=O)C(C)SCc2ccccc2)cc1` (configuration not stated)?
KCNQ2 pot: inactive; KCNQ2 inh: inactive; Kir21 conf inh: 41.0%; HEK293 Tl flux: inactive

What do the screens show for `CC(=O)N1CCc2c(sc3c2c(=O)n(Cc2ccccc2)c(=O)n3CC(=O)NCC2CCCO2)C1` (configuration not stated)?
KCNQ2 inh: inactive

How did CC(C)NC(=O)CN(c1cccc([N+](=O)[O-])c1)S(=O)(=O)c1ccccc1 do in these assays?
KCNQ2 pot: inactive; KCNQ2 inh: inactive

What do the screens show for `Cc1ccc(C(=O)Nn2c(N)c(S(=O)(=O)c3ccc(C)cc3)c3nc4ccccc4nc32)cc1`?
KCNQ2 pot: inactive; KCNQ2 inh: inactive

How did CN1CCC(N(C)C(=O)c2cc(=O)c3ccccc3o2)CC1 do in these assays?
KCNQ2 inh: inactive; Kir21 conf inh: inactive; HEK293 Tl flux: inactive

Results for CCN(CC)C(=O)Cn1c(=O)oc2ccccc21 ?
KCNQ2 inh: inactive

What do the screens show for `CS(=O)(=O)c1cccc(-c2nnc(NC(=O)c3ccc(S(=O)(=O)N4CCCC4)cc3)o2)c1`?
KCNQ2 pot: inactive; KCNQ2 inh: inactive

How did S=C(NCc1ccccc1)NC1CCCc2ccccc21 (configuration not stated) do in these assays?
KCNQ2 inh: inactive; Kir21 conf inh: inactive; HEK293 Tl flux: inactive

How did Cc1ccc(Cn2nnc(C(=O)Nc3cccc(C)c3C)c2N)cc1 do in these assays?
KCNQ2 pot: inactive; KCNQ2 inh: inactive

Results for O=C(/C=C/c1ccccc1)CC(O)(c1ccccc1)C(F)(F)F (configuration not stated) ?
KCNQ2 inh: inactive; Kir21 conf inh: 62%; HEK293 Tl flux: inactive

How did Cc1nnc(SCC(=O)N2CCC(C(=O)Nc3nccs3)CC2)n1Cc1ccccc1 do in these assays?
KCNQ2 inh: inactive

What do the screens show for `COC(=O)Cn1c(=O)c2c(n(Cc3ccccc3)c1=O)N/C(=C/c1ccc(Br)cc1)C2=O`?
KCNQ2 pot: inactive; KCNQ2 inh: inactive

What do the screens show for `CCCCN1C(=O)C(=Nc2cccc3cnccc23)c2ccccc21`?
KCNQ2 inh: inactive; Kir21 conf inh: 36.5%; HEK293 Tl flux: inactive

Results for CSc1ccc(/C=C(/NC(=O)c2ccccc2)C(=O)NCCN2CCOCC2)cc1 ?
KCNQ2 pot: inactive; KCNQ2 inh: inactive

How did Cn1cccc1C(=O)NC(=O)CSc1nnc(C2CC2)n1-c1ccccc1 do in these assays?
KCNQ2 inh: inactive

Results for CSc1ccc(CN(C)C(C)C(=O)NCc2ccccc2)cc1 (configuration not stated) ?
KCNQ2 inh: inactive; Kir21 conf inh: 34%; HEK293 Tl flux: inactive

How did COc1ccccc1NS(=O)(=O)c1ccc(O)cc1 do in these assays?
KCNQ2 inh: inactive

What do the screens show for `OC(CNCc1ccccc1)COc1ccccc1` (configuration not stated)?
KCNQ2 inh: inactive

What do the screens show for `COc1cc(CNc2ccc(C)c(C)c2)cc(OC)c1OC`?
KCNQ2 pot: inactive; KCNQ2 inh: inactive

What do the screens show for `O=C(COc1ccc(Br)cc1Cl)NC1CCN(Cc2ccccc2)CC1`?
KCNQ2 inh: inactive; Kir21 conf inh: 21.0%; HEK293 Tl flux: inactive

Results for CC1c2ccsc2CCN1S(=O)(=O)c1cccs1 (configuration not stated) ?
KCNQ2 inh: inactive; Kir21 conf inh: 57%; HEK293 Tl flux: inactive

How did Cc1ccc(Nc2cc(C)nn2-c2nc(C)cc(=O)[nH]2)cc1 do in these assays?
KCNQ2 pot: 17.4; KCNQ2 inh: inactive; Kir21 conf inh: inactive; HEK293 Tl flux: 269.0%; CHO-K1 Tl ctr: 59.7; KCNQ1 sel pot: 44.6; KCNQ2 pot conf: 41.8; Kir2-1 sel: inactive; KCNQ2 W236L MoA: inactive

How did Cc1cccc(OCC(O)CN2CCNCC2)c1 (configuration not stated) do in these assays?
KCNQ2 pot: inactive; KCNQ2 inh: inactive

What do the screens show for `CC(OC(=O)c1cccs1)C(=O)NCCc1ccccc1` (configuration not stated)?
KCNQ2 pot: inactive; KCNQ2 inh: inactive

What do the screens show for `COCCNC(=O)c1cc2c(=O)n3cccc(C)c3nc2n(Cc2ccncc2)c1=N`?
KCNQ2 pot: inactive; KCNQ2 inh: inactive

How did CSc1ccc(CN(C)CC(=O)NCc2ccccc2)cc1 do in these assays?
KCNQ2 inh: inactive

What do the screens show for `Cc1ccc(CNc2nc3ccccc3n2C)cc1`?
KCNQ2 inh: inactive; Kir21 conf inh: 36%; HEK293 Tl flux: inactive

Results for Oc1ccccc1Nc1nc(NCC2CCCO2)c2ccccc2n1 (configuration not stated) ?
KCNQ2 inh: inactive; Kir21 conf inh: 46%; HEK293 Tl flux: inactive
